Pol eta inh: DNA polymerase eta (human) inhibition; Q9Y253; recombinant Pol eta, fluorescent DNA replication assay; Potency, µM (top dose mostly 114 µM), usual class: inhibitors; actives 1.2% (n = 390,000); AID 588591
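Fluorescent replication assay: 50 nM final substrate added after a 15 min room-temperature compound preincubation with 10 nM enzyme. Signal taken at 0 min and again at 10 min.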
WRN inhibitor: inhibitors of human WRN helicase | Q14191 | WRN helicase unwinding, fluorescent forked duplex, kinetic | Potency, µM (doses to about 114 µM), actives largely listed as inhibitors | actives 0.46% (n = 360,000) | AID 651768; note: nearly all actives have a fitted effect of over 55% in size
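Kinetic fluorescence helicase assay: unwinding of a quenched forked DNA duplex (100 nM final) with 2 mM ATP final raises red fluorescence (525/598 nm). Compounds sat 15 min at room temperature with 20 nM WRN beforehand.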
Pol iota inh: DNA polymerase iota (human) inhibition; actives 1% (n = 390,000); Pol iota fluorescent replication assay, 10 min; Q9UNA4; Potency, µM (doses to about 115 µM), most hits filed as inhibitors
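Fluorescent replication assay read twice, at 0 min and 10 min after adding 50 nM (final) substrate. Enzyme (10 nM) and compounds were first incubated 15 min at room temperature; enzyme-free buffer wells were negative controls.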
Pol beta inh: blocks human DNA polymerase beta activity; AID 485314; Pol beta primer extension/strand displacement, fluorescence kinetic; Potency, µM (top dose mostly 114 µM), actives largely listed as inhibitors; P06746; actives 1.3% (n = 340,000)
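Curves were derived by four-parameter Hill fits of normalized qHTS data. The kinetic fluorescent primer-extension read was taken at 0 and 10 min after 50 nM substrate, following a 15 min room-temperature preincubation of 10 nM enzyme with compounds.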
L3MBTL1 block: L3MBTL1 (human) inhibition; Potency, µM (highest dose often 57.1 µM), usual class: inhibitors; Q9Y468; AlphaScreen L3MBTL1–H3K9me1 peptide binding; actives 0.66% (n = 230,000); note: nearly all actives have a fitted effect of over 60% in size
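Displacement of a biotinylated histone H3(1-15) peptide monomethylated at Lys9 (75 nM) from L3MBTL1 (50 nM) was measured by AlphaScreen after a 30 min room-temperature compound incubation; cefsulodin titration served as intraplate control.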
POLK inh: inhibitors of human DNA polymerase kappa | Potency, µM (titrated, usually from 107 µM), hits mostly inhibitors | AID 588579 | purified Pol kappa, fluorescent DNA synthesis assay, 10 min | Q9UBT6 | actives 0.53% (n = 400,000)
Target sequence (Q9UBT6 whole entry, looked up): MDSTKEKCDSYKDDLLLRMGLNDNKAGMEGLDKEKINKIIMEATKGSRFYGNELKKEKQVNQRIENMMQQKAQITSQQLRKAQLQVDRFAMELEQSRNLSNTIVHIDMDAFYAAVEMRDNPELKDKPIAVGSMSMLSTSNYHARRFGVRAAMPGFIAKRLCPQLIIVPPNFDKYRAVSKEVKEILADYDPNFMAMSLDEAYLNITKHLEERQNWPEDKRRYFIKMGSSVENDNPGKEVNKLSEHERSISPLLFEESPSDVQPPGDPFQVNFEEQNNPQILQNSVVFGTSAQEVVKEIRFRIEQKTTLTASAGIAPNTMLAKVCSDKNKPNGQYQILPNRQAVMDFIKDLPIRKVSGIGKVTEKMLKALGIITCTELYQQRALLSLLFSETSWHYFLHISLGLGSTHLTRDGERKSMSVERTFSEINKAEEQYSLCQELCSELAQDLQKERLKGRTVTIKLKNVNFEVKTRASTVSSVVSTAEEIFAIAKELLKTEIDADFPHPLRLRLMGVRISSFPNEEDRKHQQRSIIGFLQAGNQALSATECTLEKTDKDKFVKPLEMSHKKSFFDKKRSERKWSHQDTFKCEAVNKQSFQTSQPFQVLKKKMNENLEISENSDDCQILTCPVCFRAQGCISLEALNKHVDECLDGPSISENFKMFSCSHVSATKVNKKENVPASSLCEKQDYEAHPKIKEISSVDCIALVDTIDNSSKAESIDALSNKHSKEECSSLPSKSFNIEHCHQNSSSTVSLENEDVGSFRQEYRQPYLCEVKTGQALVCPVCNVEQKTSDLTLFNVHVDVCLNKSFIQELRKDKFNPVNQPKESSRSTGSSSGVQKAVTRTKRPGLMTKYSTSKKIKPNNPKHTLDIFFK
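10 nM Pol kappa preincubated 15 min at room temperature with compounds, then reaction started with substrate at 50 nM final. Fluorescence read kinetically at 0 and 10 min; buffer-only wells served as negative control.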
Numbers stand for hits; n = inactive; u = inconclusive; x = not tested or not shown; ! = not active in a repeat; [ ] = remark or other dose. An excerpt weighted towards active compounds, which were near 2.5% of everything screened. Calls come from the whole dose curve; as a rule, active = well fitted curve in the direction sought with a large enough effect; inconclusive = small, poorly fitted or top-dose-only effect, or another doubt; inactive = no such curve, though single readings can be large; an effect the other way counts as inactive or inconclusive.

SMILES	Pol eta inh	WRN inhibitor	Pol iota inh	Pol beta inh	L3MBTL1 block	POLK inh
N[C@@]1(C(=O)O)CN[C@H](C(=O)O)C1	x	x	x	x	x	n[19.4 µM]
Cc1ccc(S(=O)(=O)N(C)C)cc1-n1c(SCC(=O)Nc2ccc(F)cc2)nc2ccccc2c1=O	n	n	n	n	n	n
CCn1c(=O)cc(OCC(=O)N2CCN(c3cccc(C)c3C)CC2)c2ccccc21	n	x	n	n	x	n
CC(=O)c1ccc(OC(C)C)c(Cc2c(O)nc(N)[nH]c2=O)c1	n	n	n	n	n	n
COc1ccc(NC2CCCN(C(=O)c3cccc(C)n3)C2)cc1OC (stereo not drawn)	n	n[11.6 µM]	50.1µM	n	x	u
O=C(Cc1ccc(S(=O)(=O)N2CCOCC2)s1)Nc1cc(C(F)(F)F)cc(C(F)(F)F)c1	n	n	n	x	n	n
CCOC(=O)Cc1cn2c(=O)cc(CSCC(=O)Nc3ccc(C)c(C)c3)nc2s1	89.1µM	n	u	u	n	n
Cc1ccc(C)c(Nc2nn3c(=O)c4ccc(C(=O)NCc5cccs5)cc4nc3s2)c1	u	x	n	11µM	x	n
Cc1ccc2[nH]c(=O)c(CN(CCCO)Cc3nnnn3Cc3ccco3)cc2c1	x	x	79.4µM	x	x	u
O=C(/C=C/c1ccc(Br)o1)OCc1nc2ccsc2c(=O)[nH]1	0.79µM	14µM	10µM	x	3.2µM	10µM
O=C(CC1Nc2cccc3cccc(c23)NC1=O)Nc1ccccc1 (stereo not drawn)	n	n	n	n	n	n
Clc1ccc2ccc3cccnc3c2n1	n	n	n	n	x	n
CCCC[C@]12Cc3ccccc3C(O1)c1c(cc(-c3ccccc3)oc1=O)O2	x	x	x	3.5µM	x	x
COc1cc(C(=O)N/N=C/c2ccc3c(c2)c2ccccc2n3C)ccc1O	15.8µM	n[11.6 µM]	17.8µM	25.1µM	x	u
Cc1ccc(C)c(N2CCN(C(=O)c3cc4c(=O)n(Cc5ccccc5)ccc4nc3C)CC2)c1	n	x	n	n	x	n
COc1ccc(CCNc2c3ccccc3nc3ccccc23)cc1OC	u	n[11.6 µM]	u	6.3µM	n	u
Oc1cc(O)cc(/C=C/c2ccc(O)c(O)c2)c1	18µM!	n[11.6 µM]	16µM	7.9µM	u	79µM
O=[N+]([O-])c1cc([N+](=O)[O-])c2nonc2c1Nc1ccc(O)cc1	n	n[11.6 µM]	2.5µM	n	n	n
N#CC1=C2SCN(Cc3ccccc3)CN2C(=O)CC1c1ccc2c(c1)OCO2 (stereo not drawn)	n	n	n	44.7µM	n	n
CCCCC[C@H](C)N1C[C@H](COCc2ccccc2)Oc2cc(N3CCC[C@H]3C(N)=O)ccc2S1(=O)=O	x	n	x	x	x	x
Cc1ccc(C)c(N(CC(=O)NC(C)C)C(=O)CCC(=O)Nc2ccccn2)c1	n	n	n	n	n	n
COc1cc(Nc2c3ccccc3nc3ccccc23)cc(OC)c1OC	n	n	u	14µM	x	n
O=c1c(Cl)c(N/N=C/c2ccc(Br)cc2)cnn1-c1ccccc1	u	u	u	17.8µM	x	u
COc1cc2cc3c(N)c(C(=O)NCc4ccco4)sc3nc2cc1OC	u	u	u	u	n	u
Cc1cccc(C)c1NC(=O)c1oc2ccc3c(c2c1C)C(=O)CC(C)(C)O3	n	x	n	n	x	n
SMILES	Pol eta inh	WRN inhibitor	Pol iota inh	Pol beta inh	L3MBTL1 block	POLK inh
CCc1ccccc1N(CC(=O)NCc1ccco1)C(=O)c1snc(C(N)=O)c1N	20µM	n	u	50µM	n	n
CCOc1ccc(CCNC(=O)c2cnc3sc(N4CCCCCC4)nn3c2=O)cc1	n	x	89µM	n	x	n
C/C(=N/NC(=O)CNC(=O)c1cccnc1)c1ccccc1	n	n	n	n	x	n
[O][C@H]1[C@@H](O)[C@@H](CO)O[C@@H](O[C@@H]2[C@@H]3OC[C@H]2O[C@H](O[C@@H]2[C@@H](O)[C@H](C[C@@H]4[C@@H]5OC[C@H]4O[CH][C@@H]5O)O[C@H](CO)[C@@H]2OS(=O)(=O)O)[C@@H]3OS(=O)(=O)O)[C@@H]1O	x	x	x	x	x	32µM
COC(=O)CCCC1=CC2=CC(=O)C(C)(OC(=O)c3cccs3)C(=O)C2=CN1CCc1c[nH]c2ccccc12 (stereo not drawn)	n	n	50µM	n	x	u
CC(/C=N/n1c(-c2ccccc2)n[nH]c1=S)=C\c1ccco1	u	n	n	u	n	n
O=C(C=Cc1ccco1)c1ccc([N+](=O)[O-])cc1	n	n	n	x	x	n
O=C(Cc1ccc(S(=O)(=O)N2CCOCC2)s1)Nc1ccc(N2CCOCC2)cc1	n	n	n	31.6µM	n	n
Cc1nnc(SCC2=C(C(=O)O)N3C(=O)C(NC(=O)Cc4ccccc4)C3SC2)s1 (stereo not drawn)	22.4µM	n	u	x	n	u
O=S(=O)(NCC(c1ccco1)S(=O)(=O)c1cccs1)c1ccccc1 (stereo not drawn)	n	x	n	n	x	n
Cc1ccc(Cn2c(=O)n(CC3CCC(C(=O)N4CCOCC4)CC3)c(=O)c3sccc32)cc1 (stereo not drawn)	n	x	n	n	x	n
Clc1cccc(N/N=C/c2ccc(N3CCOCC3)cc2)c1	u	n	n	n	n	n
COc1ccc(N2CCN(C(=O)Cn3cnc4sc(C)c(S(=O)(=O)N5CCCCC5)c4c3=O)CC2)cc1	n	x	n	n	x	n
Cc1ccc(-n2nc3cc(C)c(NC(=S)NC(=O)/C=C/c4ccco4)cc3n2)cc1	u	n	n	50µM	n	n
Cc1ccc(S(=O)(=O)c2nnn3c2nc(NCCCN2CCCC2=O)c2ccccc23)cc1C	n	n	n	n	x	n
COc1cc(OC)cc(OC(=O)c2ccc3c(=O)n4c(nc3c2)CCC4)c1	39.8µM	n[11.6 µM]	39.8µM	x	n	n
CN1C(C(=O)c2ccccc2)=C(NC(=O)c2ccc(F)cc2)c2ccccc2S1(=O)=O	n	x	n	n	x	n
COc1cccc(/C=N/Nc2nc(Nc3ccccc3)nc(-n3nc(C)cc3C)n2)c1O	u	u	n	n	x	n
O=c1[nH][nH]c(C(F)(F)F)c1C=Nc1ccccc1	n	n	n	n	n	n
NC(=O)c1ccsc1NC(=O)c1ccc(N2CCCC2=O)cc1	25.1µM	n[11.6 µM]	u	31.6µM	x	u
Cc1cc(C(=O)COC(=O)c2ccc(F)cc2)c(C)n1C	n	n	n	x	n	n
Cc1ccccc1Nc1nc(Cl)c(C=O)s1	n	n	n	n	n	n
